Rows were chosen to be rich in hits. Some 7.9% of all compounds tested hit in one or more screens of this group.
Hedgehog inh = Sonic Hedgehog pathway inhibition. Shh-LIGHT2 Gli-luciferase reporter, 30 h. inhibition, % (test concentration not listed). 22,000 compounds, 2.1% hits;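 active = mean inhibition across valid replicates above about 65%, limit read from the data; inconclusive = mean under the limit, yet half or more replicates past it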;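 also: pathway switched on by Shh-conditioned medium diluted 1 in 25 in low serum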
MITF inh = blocks MITF activity; TRPM1 promoter luciferase, luminescence, 24 h; inhibition, % (concentration not given with the values); 37,000 compounds, 0.28% hits; in the data active = inhibition above about 85%; inconclusive = no clear call, values can overlap the other calls; inactive = below about 68%;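 also: human melanocyte line stably carrying TRPM1 promoter luciferase reporter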
NOMO-1 viab = STK33 inhibitor candidate reducing NOMO-1 cell viability; NOMO-1 AML viability, CellTiter-Glo luminescence, 72 h; inhibition, % (test concentration not listed); 37,000 compounds, 7.5% hits; AID 2330; in the data active = inhibition above about 80%; inconclusive = no clear call, values can overlap the other calls
Numbers stand for hits; - = inactive; ? = inconclusive; . = not tested or not shown.

SMILES	Hedgehog inh	MITF inh	NOMO-1 viab
COc1ccc(S(=O)(=O)Nc2ccc3c(c2)CC(=O)N([C@@H](C)CO)C[C@@H](C)[C@@H](CN(C)S(=O)(=O)c2ccc(OC)cc2)O3)cc1	?	-	-
COc1cc([C@H]2OC[C@H]3[C@@H]2CO[C@@H]3c2ccc3c(c2)OCO3)cc(OC)c1OC	-	-	-
Cc1ccc(N2C3=C(C(=O)CC(C)(C)C3)C(c3cccs3)C3=C2CC(C)(C)CC3=O)cc1C	-	-	118
Cc1c(NC(=O)CN(c2ccc3c(c2)OCCO3)S(C)(=O)=O)c(=O)n(-c2ccccc2)n1C	.	-	-
C[C@@H]1CN([C@H](C)CO)C(=O)Cc2cc(NS(=O)(=O)c3ccc(F)cc3)ccc2O[C@H]1CN(C)Cc1ccncc1	-	-	-
CCOc1ccc2nc(SCC(=O)Nc3ccc(Br)cc3F)sc2c1	.	-	-
OC[C@H]1O[C@@H](Oc2ccc3c(c2)OC[C@H]2c4cc5c(cc4O[C@@H]32)OCO5)[C@H](O)[C@@H](O)[C@@H]1O	-	-	-
CCc1cc(C(=O)OC)c(NC(=O)c2cc(-c3cccnc3)nc3ccc(Br)cc23)s1	.	-	89
C[C@@H]1CN([C@H](C)CO)C(=O)c2cc(NC(=O)Nc3ccc4c(c3)OCO4)ccc2O[C@@H]1CN(C)Cc1ccc(Oc2ccccc2)cc1	92	-	-
CC(C)S(=O)(=O)c1csc(NC(=O)N2CCCCC2)c1Cl	-	-	-
COc1cccc(C(=O)NC(c2ccccc2OC)c2c(O)ccc3ccccc23)c1 (stereo not given)	.	-	-
COC(=O)c1ccc(OCC(=O)Nc2ccc(C(C)=O)cc2)cc1	.	-	-
CC(C)=CCc1c2c(c3occ(-c4ccc(O)cc4)c(=O)c3c1O)C=CC(C)(C)O2	-	-	107
O=C(Nc1cccc(S(=O)(=O)N2CCOCC2)c1)Nc1cccc(Cl)c1Cl	.	-	-
COc1ccc(NC(=O)Nc2ccc3c(c2)C(=O)N([C@@H](C)CO)C[C@@H](C)[C@H](CN(C)Cc2ccc(-c4ccccc4)cc2)O3)cc1	-	-	97.1
CSc1cccc(NC(=O)C(C)NS(=O)(=O)c2ccccc2)c1 (stereo not given)	.	-	-
C[C@H]1CN([C@@H](C)CO)C(=O)Cc2cc(NC(=O)Nc3ccc(C(F)(F)F)cc3)ccc2O[C@@H]1CN(C)Cc1ccc(Cl)c(Cl)c1	-	-	-
CC(C)CC1NC(=O)C(CC(C)C)N(O[C@@H]2O[C@H](COC(=O)CCC(=O)O)[C@@H](O)[C@H](O)[C@H]2O)C1=O (stereo not given in full)	74.1	-	118.5
C[C@@H]1CN([C@H](C)CO)C(=O)c2cc(NC(=O)NC3CCCCC3)ccc2O[C@H]1CN(C)Cc1ccc(-c2ccccc2)cc1	-	-	?
C[C@@H]1CN([C@@H](C)CO)C(=O)Cc2cc(NS(=O)(=O)c3ccc(F)cc3)ccc2O[C@@H]1CN(C)Cc1ccc(C(F)(F)F)cc1	-	-	103
C[C@@H]1CN([C@H](C)CO)C(=O)Cc2cc(NC(=O)Nc3ccc(C(F)(F)F)cc3)ccc2O[C@@H]1CN(C)CC1CCCCC1	-	-	?
CNC[C@H]1Oc2c(NC(=O)c3nc4ccccc4s3)cccc2C(=O)N([C@@H](C)CO)C[C@@H]1C	-	-	-
C[C@@H]1CN([C@H](C)CO)C(=O)c2cc(NS(=O)(=O)c3ccc(Cl)cc3)ccc2O[C@@H]1CN(C)Cc1ccc(C(=O)Nc2ccccc2N)cc1	.	-	109
COc1cc2c(cc1NC(=O)C(C)Oc1ccccc1C)oc1ccccc12 (stereo not given)	.	-	-
N#CC1=C(N)C(C#N)(C#N)C(c2ccccc2)C2=C1CCCC2 (stereo not given)	-	-	87.9
SMILES	Hedgehog inh	MITF inh	NOMO-1 viab
CCC(Oc1cccc(NC(=O)c2ccc([N+](=O)[O-])cc2)c1)C(=O)c1ccccc1 (stereo not given)	.	-	-
CSc1cccc(NC(=O)CSc2nnc(-c3ccc(Br)cc3)n2C)c1	.	-	-
CC(C)N(C(=O)CSc1nc2ccc(Cl)cc2[nH]1)c1ccccc1	.	-	-
COc1ccc(S(=O)(=O)Nc2cccc3c2O[C@@H](CN(C)Cc2ccc(C(=O)Nc4ccccc4N)cc2)[C@@H](C)CN([C@H](C)CO)C3=O)cc1	.	-	110.3
Cc1ccc(S(=O)(=O)N(C)C[C@@H]2Oc3c(NC(=O)c4cnccn4)cccc3C(=O)N([C@H](C)CO)C[C@H]2C)cc1	-	-	-
COc1ccc(CN(C)C[C@H]2Oc3ccc(NC(=O)Nc4ccccc4)cc3C(=O)N([C@@H](C)CO)C[C@H]2C)cc1	-	-	-
COc1ccc(OC)c(NC(=O)COc2ccc3c4c(c(=O)oc3c2C)CCC4)c1	.	-	-
Cc1ccnc(NC(c2ccsc2)c2ccc3ccc(C)nc3c2O)c1 (stereo not given)	.	-	89.1
COc1cc(NC(=S)NC(=O)C(C)Oc2ccc(Cl)cc2Cl)c(OC)cc1Cl (stereo not given)	.	-	-
CCOC(=O)c1ccc(-n2c(C)cc(C=C3C(=O)NC(=S)NC3=O)c2C)cc1	-	-	121
C[C@H](CO)N1C[C@H](C)[C@@H](CN(C)Cc2ccc(Oc3ccccc3)cc2)Oc2c(NC(=O)c3ccc(-c4nccs4)cc3)cccc2C1=O	-	-	112
C[C@H]1CN([C@@H](C)CO)C(=O)Cc2cc(NC(=O)Nc3ccccc3)ccc2O[C@H]1CN(C)CC1CCCCC1	.	-	90.0
C[C@H](CO)N1C[C@H](C)[C@@H](CN(C)Cc2ccc(Oc3ccccc3)cc2)Oc2ccc(NC(=O)CCCCCC(=O)Nc3ccccc3N)cc2C1=O	.	-	-
Cc1nnc(SCc2cc(=O)[nH]c(Nc3nc(C)c4cccc(C)c4n3)n2)s1	.	-	-
O=[N+]([O-])c1nn(-c2ccccc2)n(O)c1=NC1CCN(Cc2ccccc2)CC1	.	-	114.3
C[C@@H]1CN([C@@H](C)CO)C(=O)c2cccc(NC(=O)C3CCCCC3)c2O[C@@H]1CN(C)CC1CC1	-	-	-
C[C@H](CO)N1C[C@H](C)[C@H](CN(C)Cc2ccc(Oc3ccccc3)cc2)Oc2ccc(NC(=O)Cn3cnnn3)cc2CC1=O	-	-	-
COc1ccc(S(=O)(=O)N(C)C[C@@H]2Oc3c(NC(=O)C4CCCCC4)cccc3C(=O)N([C@@H](C)CO)C[C@@H]2C)cc1	-	-	-
C#CCOc1ccc(C(Nc2ccccn2)c2ccc3cccnc3c2O)cc1 (stereo not given)	.	-	112.8
C[C@@H]1CN([C@@H](C)CO)C(=O)Cc2cc(NS(=O)(=O)c3cn(C)cn3)ccc2O[C@@H]1CN(C)Cc1ccc(C(=O)Nc2ccccc2N)cc1	.	-	-
O=C(COc1cccc(C(F)(F)F)c1)NCc1ccco1	.	-	-
O=C(Nc1ccc2c(c1)OCO2)C(=S)NCc1ccccc1	-	-	-
C[C@@H]1CN([C@@H](C)CO)C(=O)c2cc(NC(=O)Nc3ccc(C(F)(F)F)cc3)ccc2O[C@H]1CN(C)CC1CCCCC1	-	-	117.6
Cc1n[nH]c(=S)n(/N=C/C=C/c2ccccc2)c1=O	-	-	-
COc1cc2c(c(OC)c1OC)-c1ccc(OC)c(=O)cc1[C@@H](NC(C)=O)CC2	91.2	-	117.6
COc1ccc(CN(C)C[C@H]2Oc3ccc(NC(=O)Nc4ccccc4)cc3C(=O)N([C@H](C)CO)C[C@H]2C)cc1	-	-	-
O=C(COc1ccccc1[N+](=O)[O-])Nc1ccc(Br)cc1C(=O)O	.	-	-
CS(=O)(=O)N(CC(=O)Nc1cc(Cl)ccc1Cl)c1cc(Cl)c(Cl)cc1Cl	.	-	-
C[C@@H]1CN([C@H](C)CO)C(=O)c2cccc(NC(=O)Nc3ccc4c(c3)OCO4)c2O[C@@H]1CN(C)Cc1ccncc1	-	-	-
COC(=O)Nc1scc(-c2ccccc2)c1C(=O)NCc1ccco1	.	-	-

Screens: PubChem BioAssay, Broad Institute
